This passage reports binding signal results from paper PMC7862700, “An all-to-all approach to the identification of sequence-specific readers for epigenetic DNA modifications on cytosine”.

Holding throughout (test): DAPPL (digital affinity profiling via proximity ligation, sequencing); 10 mM Tris-HCl pH 7.5, 50 mM NaCl, 1 mM DTT, 4% glycerol, room temperature, 30 min; GST-TFs on glutathione beads, 16-mer random dsDNA library, 0.1% formaldehyde crosslink after washing; high values mean tight binding
Details in all cases: protein: recombinant; tags: N-terminal GST; dsDNA, one strand shown

The target of one experiment is T1, ERF (Homo sapiens, UniProt P50548 1-548).
T1 sequence: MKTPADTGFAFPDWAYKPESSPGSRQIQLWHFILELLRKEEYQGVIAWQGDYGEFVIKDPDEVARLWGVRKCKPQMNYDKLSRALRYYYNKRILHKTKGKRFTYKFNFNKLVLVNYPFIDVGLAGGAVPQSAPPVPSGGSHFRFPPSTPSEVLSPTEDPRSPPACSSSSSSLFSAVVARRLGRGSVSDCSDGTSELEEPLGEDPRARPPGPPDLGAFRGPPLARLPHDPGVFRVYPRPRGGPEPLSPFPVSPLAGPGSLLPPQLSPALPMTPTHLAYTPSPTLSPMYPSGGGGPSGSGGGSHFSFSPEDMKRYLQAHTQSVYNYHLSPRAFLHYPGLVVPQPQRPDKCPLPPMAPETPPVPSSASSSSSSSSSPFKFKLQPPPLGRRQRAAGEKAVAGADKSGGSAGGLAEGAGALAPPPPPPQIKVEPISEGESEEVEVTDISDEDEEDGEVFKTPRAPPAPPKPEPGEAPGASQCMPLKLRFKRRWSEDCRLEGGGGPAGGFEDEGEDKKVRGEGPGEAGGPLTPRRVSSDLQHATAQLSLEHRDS
In short, it runs like this: (§1)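 GST fusions of human transcription factors were expressed in yeast and captured with glutathione beads. Once given DNA barcodes and pooled alongside a tag-only sample, they were incubated for 30 min at room temperature with 200 nmole of a random double-stranded 16-mer DNA library in Tris/NaCl/DTT/glycerol buffer, then washed, crosslinked (0.1% formaldehyde), proximity-ligated, PCR-amplified and sequenced on an Illumina NextSeq500. The binding signal of each hexamer is its read frequency for a factor divided by its frequency for the tag-only sample.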

The target in the next experiment is T2, ETV3L (Homo sapiens, UniProt Q6ZN32 1-361).
T2 sequence: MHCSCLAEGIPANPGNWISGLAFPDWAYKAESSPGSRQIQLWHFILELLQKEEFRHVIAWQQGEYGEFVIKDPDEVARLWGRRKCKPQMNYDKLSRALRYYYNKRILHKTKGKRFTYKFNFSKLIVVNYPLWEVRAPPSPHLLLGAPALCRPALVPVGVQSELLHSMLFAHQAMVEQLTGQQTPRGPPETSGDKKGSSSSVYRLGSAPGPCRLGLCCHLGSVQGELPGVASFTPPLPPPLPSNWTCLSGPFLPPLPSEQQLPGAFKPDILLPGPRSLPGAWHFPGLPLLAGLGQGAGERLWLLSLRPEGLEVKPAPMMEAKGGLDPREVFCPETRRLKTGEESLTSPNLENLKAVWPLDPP
In outline:
as §1

In another experiment the target is T3, ETS2 (Homo sapiens, UniProt P15036 1-469).
T3 sequence: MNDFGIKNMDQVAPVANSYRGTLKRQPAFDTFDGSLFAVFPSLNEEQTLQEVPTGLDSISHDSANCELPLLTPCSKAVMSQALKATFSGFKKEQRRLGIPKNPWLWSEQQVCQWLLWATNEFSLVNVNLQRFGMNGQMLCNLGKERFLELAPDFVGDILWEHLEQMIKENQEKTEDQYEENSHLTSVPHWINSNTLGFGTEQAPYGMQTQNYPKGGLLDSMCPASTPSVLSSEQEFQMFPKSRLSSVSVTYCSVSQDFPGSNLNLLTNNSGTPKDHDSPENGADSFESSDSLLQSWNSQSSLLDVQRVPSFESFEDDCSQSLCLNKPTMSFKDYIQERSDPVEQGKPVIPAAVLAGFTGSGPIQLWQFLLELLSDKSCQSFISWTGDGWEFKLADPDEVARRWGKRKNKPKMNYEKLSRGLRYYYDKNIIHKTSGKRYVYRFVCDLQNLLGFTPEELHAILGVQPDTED
In short, it runs like this: as §1

Another experiment deals with T4, SPDEF (Homo sapiens, UniProt O95238 1-335).
T4 sequence: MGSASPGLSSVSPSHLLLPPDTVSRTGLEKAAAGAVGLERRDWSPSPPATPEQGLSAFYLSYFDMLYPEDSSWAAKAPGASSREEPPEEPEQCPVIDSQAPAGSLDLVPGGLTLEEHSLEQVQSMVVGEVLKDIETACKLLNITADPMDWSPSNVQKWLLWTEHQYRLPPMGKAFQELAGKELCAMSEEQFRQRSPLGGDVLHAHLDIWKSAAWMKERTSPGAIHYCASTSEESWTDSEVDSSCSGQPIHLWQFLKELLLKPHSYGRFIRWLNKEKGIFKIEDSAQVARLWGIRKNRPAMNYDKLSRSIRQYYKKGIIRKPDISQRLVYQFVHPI
In outline:
as §1

For another experiment, the target named is T5, ETV7 (Homo sapiens, UniProt Q9Y603 1-341).
T5 sequence: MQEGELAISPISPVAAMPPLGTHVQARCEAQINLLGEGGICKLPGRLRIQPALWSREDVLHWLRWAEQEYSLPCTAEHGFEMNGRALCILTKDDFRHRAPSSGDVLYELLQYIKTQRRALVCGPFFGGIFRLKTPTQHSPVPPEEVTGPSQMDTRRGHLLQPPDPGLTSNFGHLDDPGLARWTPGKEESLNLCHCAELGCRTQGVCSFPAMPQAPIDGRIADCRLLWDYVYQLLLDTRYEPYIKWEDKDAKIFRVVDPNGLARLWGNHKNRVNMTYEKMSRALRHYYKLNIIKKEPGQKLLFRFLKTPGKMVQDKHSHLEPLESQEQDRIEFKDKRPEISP
In outline: as §1

A further experiment addresses T6, ELF5 (Homo sapiens, UniProt Q9UKW6-2 1-255).
T6 sequence: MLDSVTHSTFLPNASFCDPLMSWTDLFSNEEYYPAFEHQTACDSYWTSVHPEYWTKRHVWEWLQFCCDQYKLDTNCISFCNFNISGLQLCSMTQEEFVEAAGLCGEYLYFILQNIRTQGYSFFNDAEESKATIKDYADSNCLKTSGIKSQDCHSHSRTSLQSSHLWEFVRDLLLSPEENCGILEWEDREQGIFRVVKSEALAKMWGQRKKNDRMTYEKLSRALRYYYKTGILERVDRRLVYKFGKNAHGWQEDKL
In outline:
as §1

The target of the next experiment is T7, ETV3 (Homo sapiens, UniProt P41162-2 1-143).
T7 sequence: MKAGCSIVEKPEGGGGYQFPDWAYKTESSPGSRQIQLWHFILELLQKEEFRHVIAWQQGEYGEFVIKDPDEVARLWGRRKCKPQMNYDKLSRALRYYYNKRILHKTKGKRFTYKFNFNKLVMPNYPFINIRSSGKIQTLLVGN
In short, it runs like this:
as §1

The target in the next experiment is ETV6 (Homo sapiens, UniProt P41212 1-452). In outline:
as §1

Chain of ETV6 (P41212 whole entry): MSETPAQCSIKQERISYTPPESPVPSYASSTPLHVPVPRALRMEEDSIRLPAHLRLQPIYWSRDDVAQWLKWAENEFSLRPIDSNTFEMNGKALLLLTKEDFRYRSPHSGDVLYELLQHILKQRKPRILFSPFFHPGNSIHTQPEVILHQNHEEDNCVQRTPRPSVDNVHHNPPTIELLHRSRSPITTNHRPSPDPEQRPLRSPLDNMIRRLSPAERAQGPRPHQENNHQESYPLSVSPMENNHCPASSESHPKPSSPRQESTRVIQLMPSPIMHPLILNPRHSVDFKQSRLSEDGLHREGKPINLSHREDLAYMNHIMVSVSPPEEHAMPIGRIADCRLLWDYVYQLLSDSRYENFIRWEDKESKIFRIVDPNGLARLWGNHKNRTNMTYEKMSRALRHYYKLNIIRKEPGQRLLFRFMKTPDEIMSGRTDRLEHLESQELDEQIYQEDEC

GCTTAG: the binding signal with ERF is 1.2 fold enrichment (6-mer frequency, TF over GST control); with ETV3L, 1.12 fold enrichment (6-mer frequency, TF over GST control); with ETS2, 1.11 fold enrichment (6-mer frequency, TF over GST control); with SPDEF, 1.17 fold enrichment (6-mer frequency, TF over GST control); with ETV7 it was 1.13 fold enrichment (6-mer frequency, TF over GST control); in the experiment with ELF5, 1.01 fold enrichment (6-mer frequency, TF over GST control). Moreover, the binding signal is 1.19 fold enrichment (6-mer frequency, TF over GST control) in the experiment with ETV3 and 1.07 fold enrichment (6-mer frequency, TF over GST control) with ETV6.

With TACTGC, the binding signal is 1.14 fold enrichment (6-mer frequency, TF over GST control) in the experiment with ERF; 1.17 fold enrichment (6-mer frequency, TF over GST control) in the experiment with ETV3L; 1.2 fold enrichment (6-mer frequency, TF over GST control) with ETS2; 1.26 fold enrichment (6-mer frequency, TF over GST control) with SPDEF; 1.2 fold enrichment (6-mer frequency, TF over GST control) with ETV7; 1.17 fold enrichment (6-mer frequency, TF over GST control) with ELF5. Besides, the binding signal is 1.31 fold enrichment (6-mer frequency, TF over GST control) with ETV3 and 1.26 fold enrichment (6-mer frequency, TF over GST control) with ETV6.

On to TATGCA, for which the binding signal in the experiment with ERF is 1.25 fold enrichment (6-mer frequency, TF over GST control); with ETV3L it was 1.27 fold enrichment (6-mer frequency, TF over GST control); with ETS2 it was 1.29 fold enrichment (6-mer frequency, TF over GST control); in the experiment with SPDEF, 1.36 fold enrichment (6-mer frequency, TF over GST control); in the experiment with ETV7 it was 1.18 fold enrichment (6-mer frequency, TF over GST control); in the experiment with ELF5, 1.23 fold enrichment (6-mer frequency, TF over GST control). Moreover, the binding signal is 1.33 fold enrichment (6-mer frequency, TF over GST control) with ETV3 and 1.15 fold enrichment (6-mer frequency, TF over GST control) in the experiment with ETV6.

In the case of CCAATG, the binding signal is 1.03 fold enrichment (6-mer frequency, TF over GST control) with ERF; 1.11 fold enrichment (6-mer frequency, TF over GST control) with ETV3L; 1.08 fold enrichment (6-mer frequency, TF over GST control) with ETS2; 1.02 fold enrichment (6-mer frequency, TF over GST control) in the experiment with SPDEF; 1.1 fold enrichment (6-mer frequency, TF over GST control) with ETV7; 1.05 fold enrichment (6-mer frequency, TF over GST control) in the experiment with ELF5. The binding signal with ETV3 is 1.15 fold enrichment (6-mer frequency, TF over GST control); in the experiment with ETV6, 1.14 fold enrichment (6-mer frequency, TF over GST control).

As to TCCCTT, the binding signal was 1.57 fold enrichment (6-mer frequency, TF over GST control) with ERF; 1.64 fold enrichment (6-mer frequency, TF over GST control) with ETV3L; 1.67 fold enrichment (6-mer frequency, TF over GST control) with ETS2; 1.61 fold enrichment (6-mer frequency, TF over GST control) in the experiment with SPDEF; 1.57 fold enrichment (6-mer frequency, TF over GST control) with ETV7; 1.72 fold enrichment (6-mer frequency, TF over GST control) with ELF5. For the same sequence, the binding signal with ETV3 is 1.54 fold enrichment (6-mer frequency, TF over GST control); with ETV6, 1.53 fold enrichment (6-mer frequency, TF over GST control).

As for AAGCTC, the binding signal with ERF was 1.2 fold enrichment (6-mer frequency, TF over GST control); with ETV3L, 1.2 fold enrichment (6-mer frequency, TF over GST control); with ETS2, 1.13 fold enrichment (6-mer frequency, TF over GST control); with SPDEF, 1.06 fold enrichment (6-mer frequency, TF over GST control); with ETV7 it was 1.08 fold enrichment (6-mer frequency, TF over GST control); with ELF5, 1.07 fold enrichment (6-mer frequency, TF over GST control). The binding signal is 1.18 fold enrichment (6-mer frequency, TF over GST control) with ETV3 and 1.23 fold enrichment (6-mer frequency, TF over GST control) with ETV6.

For the sequence GCGTTC, the binding signal was 1.11 fold enrichment (6-mer frequency, TF over GST control) with ERF; 1.15 fold enrichment (6-mer frequency, TF over GST control) with ETV3L; 1.21 fold enrichment (6-mer frequency, TF over GST control) in the experiment with ETS2; 1.02 fold enrichment (6-mer frequency, TF over GST control) in the experiment with SPDEF; 1.23 fold enrichment (6-mer frequency, TF over GST control) with ETV7; 1.03 fold enrichment (6-mer frequency, TF over GST control) with ELF5. In addition, the binding signal is 1.11 fold enrichment (6-mer frequency, TF over GST control) in the experiment with ETV3 and 1.12 fold enrichment (6-mer frequency, TF over GST control) with ETV6.

As for CGACTT, the binding signal with ERF is 1.62 fold enrichment (6-mer frequency, TF over GST control); with ETV3L it was 1.62 fold enrichment (6-mer frequency, TF over GST control); with ETS2 it was 1.76 fold enrichment (6-mer frequency, TF over GST control); in the experiment with SPDEF it was 1.54 fold enrichment (6-mer frequency, TF over GST control); with ETV7, 1.53 fold enrichment (6-mer frequency, TF over GST control); with ELF5 it was 1.72 fold enrichment (6-mer frequency, TF over GST control). Also, the binding signal in the experiment with ETV3 was 1.78 fold enrichment (6-mer frequency, TF over GST control); in the experiment with ETV6 it was 1.79 fold enrichment (6-mer frequency, TF over GST control).

As to CTTGAC, the binding signal was 1.16 fold enrichment (6-mer frequency, TF over GST control) in the experiment with ERF; 1.17 fold enrichment (6-mer frequency, TF over GST control) in the experiment with ETV3L; 1.12 fold enrichment (6-mer frequency, TF over GST control) with ETS2; 1.13 fold enrichment (6-mer frequency, TF over GST control) with SPDEF; 1.2 fold enrichment (6-mer frequency, TF over GST control) with ETV7; 1.21 fold enrichment (6-mer frequency, TF over GST control) in the experiment with ELF5. For the same sequence, the binding signal with ETV3 was 1.22 fold enrichment (6-mer frequency, TF over GST control); with ETV6, 1.23 fold enrichment (6-mer frequency, TF over GST control).
